In PubChem BioAssay (EPA / NIEHS):
Activity calls are given as the source filed them. The calls were made as follows: active = hit-call score of the fitted dose curve at least 0.9, where 1 is the maximum; inactive = score below 0.9.

Experiment: ATG_RORE_CIS: Attagene CIS-FACTORIAL HepG2 Assay for human RAR-related Orphan Receptor Element (RORE) (AID 2282959)
Conditions: HepG2 Attagene cis-factorial RORE reporter, mRNA; actives raise or lower the signal
Description: ATG_CIS is a cell-based, multiplexed-readout assay that uses HepG2, a human liver cell line, with measurements taken at 24 hours after chemical dosing in a 24-well plate.ATG_RORE_CIS is one of 52 assay component(s) measured or calculated from the ATG_CIS assay. It is designed to make measurements of mRNA induction, a form of inducible reporter, as detected with fluorescence intensity signals by Reverse transcription polymerase chain reaction (RT-PCR) and Capillary electrophoresis technology.Data from the assay component ATG_RORE_CIS was analyzed into 1 assay endpoint. This assay endpoint, ATG_RORE_CIS, was analyzed with bidirectional fitting relative to DMSO as the negative control and baseline of activity. Using a type of inducible reporter, measures of mRNA for gain or loss-of-signal activity can be used to understand the reporter gene at the transcription factor-level as they relate to the gene RORA and RORB and RORC. Furthermore, this assay endpoint can be referred to as a primary readout, because this assay has produced multiple assay endpoints where this one serves a reporter gene function. To generalize the intended target to other relatable targets, this assay endpoint is annotated to the nuclear receptor intended target family, where the subfamily is orphan.
Human liver HepG2 cells are transiently transfected with multiple reporter transcription units (MRTUs) in 6-well plates using FuGene 6 reagent (Roche; 3 ml FuGene/1 mg DNA). The MRTU constructs are regulated by a cis-regulating element (promoter). […] A major difference between the CIS and TRANS system is that in CIS activities of endogenous TFs are measured, whereas the TRANS assay evaluates changes in activities of exogenous, chimeric NR-Gal4 proteins. […] At the end of 24 hour incubation, total RNA was isolated using TriZol reagent (Invitrogen). The isolated RNA is then reverse-transcribed using oligo(dT) primer and Mo-MLV reverse transcriptase (Invitrogen) with DNAse I (Ambion) treatment for 30 min. The one-tenth of the produced cDNA was amplified by PCR using Taq DNA polymerase (Invitrogen) and two reporter sequence-specific primers. The PCR products were fluorescently labeled by primer extension with 6-arboxyfluorescein (6-FAM) 5'-labeled reporter sequence-specific primer (2 min at 95 C, 20 s at 68 C and 10 min at 72 C) and these products were digested with 5U of HpaI (New England Biolabs) for 2h at 37 C. The fragments were purified using Qiaquick PCR columns (Qiagen), analyzed on an ABI 3130xL genetic analyzer (Applied Biosystems) with peak positions identified by using a set of X-rhodamine (ROX)-labeled MapMarker1000 molecular weight standards (BioVentures). The raw capillary electrophoresis data was processed using Attagraph software (Attagene).

outcome, inactive:
COC(=O)c1ccc2cc(C(=O)OC)ccc2c1
O=C(O)CCCCCCCCCC(=O)O
CC(=O)OCc1ccco1
O=C1CCCCCCCCCCC(=O)OCCO1
CC(=O)Oc1ccc(C)cc1
CC(C)CC(O)Cc1ccccc1 (stereo not given)
O=CC1CC1
CCOC(=O)c1ccccc1C(=C1C=C(Br)C(=O)C(Br)=C1)c1cc(Br)c(O)c(Br)c1
CCN(CCC#N)c1ccc(N=Nc2c(Cl)cc([N+](=O)[O-])cc2Cl)cc1
O=C1C(N(CO)C(=O)NCO)N(CO)C(=O)N1CO (stereo not given)
CO[Si](CCC1CCC2OC2C1)(OC)OC (stereo not given)
CCN(CC#N)c1cccc(C)c1
CC(C)(C)c1ccc(OC(=O)c2ccccc2O)cc1
CC(C)c1ccc2cc(C(C)C)ccc2c1
O=C1CC2CC1C1CCCC21 (stereo not given)
C=C[Si](C)(C)O[Si](C)(C)C=C
Cc1cc(=O)n(-c2ccccc2)n1C
NC(=O)NNC(N)=O
C=C1C2CCC(C2)C1(C)C (stereo not given)
c1ccc2c(c1)ccc1cc3c(ccc4ccccc43)cc12
CC(C)(C)C1CCCCC1=O (stereo not given)
COC(=O)c1cc(Cl)ccc1[N+](=O)[O-]
CC=CCO
CCCCCCC1(C)CCC(=O)O1 (stereo not given)
CC(C)c1ccc(C=O)cc1
Nc1ccc(Cl)cc1Cl
CCCCCc1ccc(Cl)cc1
CCCCCCOC(=O)C(C)CC (stereo not given)
CN1C(=O)N(C)C(O)C1O (stereo not given)
CCCCNc1ccc(NCCCC)c2c1C(=O)c1ccccc1C2=O
C=CC(=O)OCCC(=O)O
CCOc1ccc(N)c([N+](=O)[O-])c1
CCC(C)OC(=O)c1ccc(O)cc1 (stereo not given)
O=P(O)(O)Oc1ccccc1
Cc1ccc2c(c1)C(=O)c1ccccc1C2=O
O=C1CCCC1
CNC(=S)N(C)C
COc1ccc([C@@H]2CC(=O)c3c(O)cc(O[C@@H]4O[C@H](CO[C@@H]5O[C@@H](C)[C@H](O)[C@@H](O)[C@H]5O)[C@@H](O)[C@H](O)[C@H]4O)cc3O2)cc1OC
C=C[Si](OC(C)=O)(OC(C)=O)OC(C)=O
CCCCC/C=C\C/C=C\CCCCCCCC(=O)OC
